This note sets out measurements from PubChem BioAssay AID1814 (Broad Institute, 2009).

Structures are written as SMILES. About 22,000 (7.3%) of roughly 300,000 compounds were called active. Not shown: some 2% with an inconclusive outcome. No stated cut-off is given here; in the data, active means activity score below about -60%; inconclusive means mostly about -28% to -61%; inactive means positive scores. The full list was thinned out, with actives kept by preference.

The test is described as follows: Activators via SNCA 5'UTR binding, MLPCN (AID 1814). The note with it: alpha-synuclein 5'UTR reporter, activators screen; active compounds read low; tested at 7.5 µM.
As for `CN1CCN(/N=C/c2ccc(-c3ccc([N+](=O)[O-])cc3)o2)CC1`, the activity score is -128% (active).

Take `O=S(=O)(Nc1ccc2nc(-c3ccco3)[nH]c2c1)c1ccccc1`: the activity score is -181% (active).

As to `Cn1c(=O)n(C)c2cc(C(=O)Nc3ccc(Br)cc3)ccc21`, the activity score was -80.7% (active).

Turning to `COc1cccc2sc(Nc3nc(C)c(C(C)=O)s3)nc12`, the activity score was -179% (active).

On to `CCSc1nnc(-c2cc3c(s2)-c2ccccc2CC3)o1`, for which the activity score is -102% (active).

On to `COC(=O)/C(=C1\Oc2ccc(C(C)(C)C)cc2S1)C(F)(F)F`, for which the activity score is -189% (active).

On to `CCOC(=O)c1cn[nH]c1NC(=S)Nc1ccccc1`, for which the activity score was -131% (active).

On to `Oc1ccc(/C=N/Nc2ccc(C(F)(F)F)cn2)cc1O`, for which the activity score was -195% (active).

Regarding `Cc1cccc(NC(=O)c2ccc([N+](=O)[O-])o2)c1`, the activity score was -159% (active).

`COc1cc(/C=C(\C#N)c2nc3c(s2)CC(C)CC3)ccc1O` (centres undefined): the activity score was -208% (active).

As to `Cc1ccc(-c2csc(NC(=O)C3=COCCO3)n2)cc1C`, the activity score was -176% (active).

`CCOC(=O)N/N=C/c1cn(Cc2ccccc2Cl)c2ccccc12`: the activity score is 42.5% (inactive).

As to `CC1CCC(NC(=O)CNC(=O)c2ccc3ccccc3c2)CC1` (centres undefined), the activity score was -74% (active).

On to `Cc1ncc(CC(=O)n2cc(C(=O)c3cc(Cl)ccc3O)cn2)s1`, for which the activity score was -71% (active).

As for `Cc1cccn2c(=O)c3cc(C(=O)NCCN4CCOCC4)c(=N)n(Cc4cccnc4)c3nc12`, the activity score is 97% (inactive).

Turning to `COc1ccc(C(=O)Nc2ccc3c(c2)OCO3)cc1OC`, the activity score was -100% (active).

As for `Cc1ccc(O)c(NC(=O)c2cc(-c3ccco3)on2)c1`, the activity score was -184% (active).

Turning to `Brc1ccc(C2CC(c3ccccc3)=Nc3ccccc3N2)cc1` (centres undefined), the activity score was -141% (active).

For the compound `CCOC(=O)c1cnc(Nc2nc3ccccc3o2)nc1CSC(=S)N1CCCCC1`, the activity score was -133% (active).

`CCCOC1CCCN(C(=O)c2cc(COc3cncc(Cl)c3)on2)C1` (centres undefined): the activity score is -219% (active).

On to `Cc1cc(NC(=O)COc2ccc(Cl)cc2Cl)n(CCC#N)n1`, for which the activity score was -122% (active).

Consider `O=C(CNC(=O)c1ccc(F)cc1)c1ccccc1`, for which the activity score was -128% (active).

Take `CC(=O)c1ccc(Oc2cc(C)nc(-n3nc(C)cc3C)n2)cc1`: the activity score was 80.1% (inactive).

In the case of `CCCc1cc(=O)[nH]c(SCC(=O)c2c(N)n(CC(C)C)c(=O)n(C)c2=O)n1`, the activity score was 88.3% (inactive).

Regarding `CC(=O)c1cccc(NC(=O)C2COc3ccccc3O2)c1` (centres undefined), the activity score is -134% (active).

With `O=C(Nc1ccccc1Cl)c1ccc2nsnc2c1`, the activity score was -133% (active).

For `O=[N+]([O-])c1ccc(O)c(/C=N/Nc2ccccc2[N+](=O)[O-])c1`, the activity score is -63.1% (active).

For the compound `Cc1ccc(Nc2nc(-c3ccc(O)cc3O)cs2)nc1`, the activity score was -189% (active).

Consider `Brc1ccc(-c2nnc(-c3ccccc3)o2)o1`, for which the activity score was -63.8% (active).

`NC(=O)CSc1nnc(NC(=O)c2ccc3ccccc3c2)s1`: the activity score was -88.3% (active).

Take `COc1ccc(/C=N/Nc2ncnc3sc4c(c23)CCCC4)cc1O`: the activity score is -197% (active).

For the compound `COC(=O)c1sc(NC(=O)c2ccc(OC)cc2OC)nc1C`, the activity score was 101% (inactive).

Consider `CC[C@]1(O)C[C@@H]2CN(CCc3c([nH]c4ccccc34)[C@@](C(=O)OC)(c3cc4c(cc3OC)N(C)[C@H]3[C@@](O)(C(=O)OC)[C@H](OC(C)=O)[C@]5(CC)C=CCN6CC[C@]43[C@@H]65)C2)C1`, for which the activity score was 77.2% (inactive).

On to `COc1ccc(/C(N)=N/OC(=O)Cc2ccccc2)cc1`, for which the activity score was -125% (active).

On to `COC(=O)CCNc1ccc2c(c1)OCCO2`, for which the activity score was -62.2% (active).

Regarding `C=CCn1c(C)cc(C2=NNC(=NCC)SC2)c1C`, the activity score is 105% (inactive).

As for `COc1ccc(N2C(=O)c3ccccc3NC2c2ccc(OC)c(CN3CCOCC3)c2)cc1` (centres undefined), the activity score is -72.6% (active).

Take `CC(=O)c1cc(C#N)c(SCC(=O)Nc2nccs2)nc1C`: the activity score was -110% (active).

Consider `Cc1ccnc(NC(=O)c2ccc(Cl)c([N+](=O)[O-])c2)c1`, for which the activity score is -78.7% (active).

In the case of `CCc1cc2c(=O)c(-c3ccon3)c(N)oc2cc1OC`, the activity score is -160% (active).

For `Cc1cnc(NC(=O)c2ccc(Cl)nc2)s1`, the activity score was -97.1% (active).

On to `Cc1[nH]n(C(N)=S)c(=O)c1N=Nc1ccc(Cl)cc1Cl`, for which the activity score was -112% (active).

For `CCCCc1ccc(NC(=S)N2CCCC(CO)C2)cc1` (centres undefined), the activity score is -107% (active).

`COc1ccc2nc(Nc3nc4cc5c(cc4s3)OCCO5)sc2c1`: the activity score was -103% (active).

As for `O=[N+]([O-])c1ccc2oc(-c3cccc(O)c3)nc2c1`, the activity score was -91.7% (active).

On to `CCOC(=O)C1=C(CN2CCc3ccccc32)NC(=O)NC1c1ccc(Cl)cc1` (centres undefined), for which the activity score was 44.8% (inactive).

Regarding `CCCc1ccc(OCCNC(=O)c2ccco2)cc1`, the activity score is -90.6% (active).

Consider `COC(=O)CCC(=O)N1CCCC(CO)(Cc2ccccc2)C1` (centres undefined), for which the activity score is -124% (active).

For the compound `Cc1sc2ncnc(Sc3nc4ccccc4s3)c2c1C`, the activity score was -71% (active).

For `Cc1ccc(S(=O)(=O)NC(=O)Nc2nc(-c3ccc(F)c(F)c3)cs2)cc1`, the activity score was -61.5% (active).

With `NC(=O)c1c(NC(=O)c2ccccc2)sc2c1CCCC2`, the activity score was -148% (active).

With `COc1cccc2[nH]c(C(=O)NCCc3ccccc3)cc12`, the activity score was -162% (active).

Regarding `COc1ccc2nc(Nc3nc4ccc(NC(C)=O)cc4s3)sc2c1`, the activity score was -95.5% (active).

`COc1ccc2nc(N3CCCC(O)C3)c(C#N)cc2c1` (centres undefined): the activity score is -114% (active).

Consider `Brc1ccc2nc(N3CCCC3)sc2c1`, for which the activity score is -105% (active).

As for `CCNC(=O)N1CCCC(C(=O)c2ccc(-c3ccccc3)cc2)C1` (centres undefined), the activity score is -101% (active).

On to `[O-][n+]1onc2c1CCc1[nH]c(-c3ccccc3)nc1-2`, for which the activity score is -130% (active).

Regarding `Cc1nn2c3cc(N4CCOCC4)ccc3nc2c2ccccc12`, the activity score was -149% (active).

As to `CN(C(=O)c1ccccn1)c1nnc(-c2ccccn2)s1`, the activity score is -110% (active).

For the compound `CC(C)=CCc1c(O)c(CC=C(C)C)c2occ(-c3ccc(O)cc3)c(=O)c2c1O`, the activity score is -75.6% (active).

`COc1cccc(-c2nn(-c3ccccc3)cc2/C=C(\C#N)C(=O)NCCCn2ccnc2)c1`: the activity score is -65.4% (active).

In the case of `Cn1c(CCCOc2ccc(Cl)cc2Cl)n[nH]c1=S`, the activity score was -63.6% (active).

As to `C=C(C)C(=O)O[C@H]1C/C(C)=C\C(=O)/C=C(\C)[C@H](O)[C@@H]2OC(=O)C(=C)[C@@H]21`, the activity score is -250% (active).

Consider `C=CCn1c(=NC(=O)c2cccs2)sc2cc(NC(C)=O)ccc21`, for which the activity score was -164% (active).
